This note sets out measurements from PubChem BioAssay AID493131 (Broad Institute, 2011).

About 3,300 (0.97%) of roughly 340,000 compounds were called active. The sample as a whole holds a higher share of actives than the screen did. Unmarked numbers belong to inactive results.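 Rule for the calls: active = mean activation above about 17%, with every replicate also reaching it (limit read from the data, passing the limit was not always enough); inconclusive = only one of the two conditions met; inactive = the rest.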

For the assay, the target named is Protein FosB (Mus musculus) (UniProt P13346). As to the kind of experiment: activators of delta FosB homodimer, primary screen, biochemical, fluorescence polarization, TAMRA-CDK5 oligo, single point (AID 493131).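 Note: fluorescence polarization rise as delta FosB binds a TAMRA Cdk5 AP-1 oligo.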 As to conditions: purified delta FosB, at 25 µM, stronger effect = higher value, percent of positive-control signal above neutral wells. (Polarisation of emitted light reports the rotation of a fluorescent probe.)
Chain of Protein FosB (Mus musculus) (P13346 whole entry, looked up): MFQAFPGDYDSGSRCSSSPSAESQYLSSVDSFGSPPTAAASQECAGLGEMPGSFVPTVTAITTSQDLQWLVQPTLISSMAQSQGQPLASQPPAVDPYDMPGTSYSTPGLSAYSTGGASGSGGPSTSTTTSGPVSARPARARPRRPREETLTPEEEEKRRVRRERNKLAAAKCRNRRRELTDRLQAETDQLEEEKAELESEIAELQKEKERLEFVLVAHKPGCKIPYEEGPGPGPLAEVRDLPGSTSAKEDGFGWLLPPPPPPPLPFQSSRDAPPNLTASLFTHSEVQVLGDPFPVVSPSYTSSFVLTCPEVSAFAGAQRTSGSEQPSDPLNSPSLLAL
As for `CCOC(=O)C1=C(O)/C(=C/c2ccc(OCC(=O)Nc3ccc(C)cc3)cc2)N=C1C`, the activation was 30.5% (active).
As for `O=C(O)C1CCN(S(=O)(=O)N2CCOCC2)CC1`, the figure is 1.05%; as for `COc1ccc(CCNC(=O)CSc2nc3[nH]ncc3c(=O)n2-c2cccc(C(F)(F)F)c2)cc1OC`, 0.114%.
The result for `CS(=O)(=O)N(CC(=O)N1CCCC1)Cc1ccccc1` reads -9%.
Take `COc1ccc(CNC(=O)c2ccc3oc(C(C)C)nc3c2)cc1`: the activation is -6.34%.
The result for `Cc1ccc(OCC(=O)NCCCNC(=O)c2cccnc2)cc1C` reads 2.57%; that for `CNc1nc(Nc2ccc(C)c(Cl)c2)nc(N)c1[N+](=O)[O-]`, 60.7% (active); that for `CCn1cc(CN2CCC(C(=O)Nc3cccc(-c4cccc(Cl)c4)c3)CC2)c(C)n1`, -5.85%.
In the case of `COc1ccc(-c2cc(C(=O)n3cnc4ccccc43)c3ccccc3n2)cc1`, the activation is -10%.
For `O=C(c1ccc(F)cc1)c1cn(Cc2ccc(F)cc2)c2cc3c(cc2c1=O)OCCO3`, the activation was -2.37%.
The result for `O=C(Nc1ccc2cn[nH]c2c1)c1ccc(S(=O)(=O)N2CCOCC2)cc1` reads -7.23%; that for `COc1ccccc1C1=Nc2cccc3cccc(c23)N1`, -1.27%; that for `Nc1nonc1-n1nnc(C(=O)N/N=C/c2ccc(Cl)cc2)c1-c1ccc2c(c1)OCO2`, 32.2% (active).
As for `CCOC(=O)Cc1csc(SCC(=O)NC(C)C23CC4CC(CC(C4)C2)C3)n1` (stereo not given), the figure is -21%.
With `CN1CCN(c2nc(Nc3ccc(O)cc3)nc3ccccc23)CC1`, the activation is 10.9%.
`COc1ccc(OC)c(S(=O)(=O)N(C)CC(=O)N2CCN(c3ccccc3)CC2)c1`: the activation was 3.45%.
Turning to `O=C(CCc1ccccc1)Nc1ccc(NC(=O)C2CC2)nc1`, the activation was 4.2%.
For `c1ccc2c(CCN3CCNC[C@H]3Cc3cccc4ccccc34)cccc2c1`, the activation was 12.1%.
As for `COc1ccc(C(CNC(=O)c2cccc(S(=O)(=O)Nc3ccc(Br)cc3)c2)N(C)C)cc1` (stereo not given), the figure is 14%; as for `COc1c(O)cc2oc(-c3ccc(O)c(O)c3)cc(=O)c2c1O`, -4.25%; as for `O=C(NC(=S)Nc1ccc(NC(=O)c2cccs2)cc1)c1ccc([N+](=O)[O-])cc1`, -0.174%.
As for `COc1ccccc1NC(=O)Nc1nnc(Cc2ccc(F)cc2)s1`, the activation is -2.06%.
As for `O=C(CN1C(=O)S/C(=C\c2ccccc2Cl)C1=O)NC1C=CS(=O)(=O)C1` (stereo not given), the figure is -2.97%.
As for `COc1cc2[nH]c(=O)n(Cc3ccc(C(=O)NC4CCN(Cc5ccccc5)CC4)cc3)c(=O)c2cc1OC`, the figure is 40.7% (active); as for `C/C(=N\N)c1c(-c2ccccc2)c2cc(Br)ccc2[nH]c1=O`, -5.15%; as for `CC(NC(=O)c1cccc(S(=O)(=O)N2CCc3ccccc3C2)c1)c1ccco1` (stereo not given), 7.07%.
As to `COc1ccc(CNC(=O)c2nnn(CC(=O)Nc3cc(C)cc(C)c3)c2N)cc1`, the activation is 48.3% (active).
Regarding `COc1cccc(C2CC(c3cccs3)=NN2C(=O)CSC2=NCCS2)c1OC` (stereo not given), the activation was -11.4%.
As for `CC1(C)CC(=O)CC2(C1)NCC(c1ccccc1Cl)c1c2[nH]c2ccccc12` (stereo not given), the activation was -13.7%.
As for `Cc1ccc(NC(=O)Nc2ccccc2)c(Br)c1`, the figure is -6.25%; as for `c1ccc(C2=Nc3cccc4cccc(c34)N2)cc1`, 28.1% (active).
For the molecule `O=C(N/N=C/c1cccc(Br)c1)c1ccc(N2CCCC2=O)cc1`, the activation is 86.6% (active).
As for `O=C(NCc1ccco1)c1cc2sccc2n1Cc1ccc(F)cc1`, the activation is -6.3%.
Turning to `Cc1ccc(NC(=O)/C(=C\c2ccccc2)NC(=O)c2ccco2)cc1`, the activation is 10.9%.
In the case of `CCN(CC)CCNc1ccc(Cl)cc1[N+](=O)[O-]`, the activation is 4.58%.
Consider `NC(N)=Nc1nc2ccc(Br)cc2c(=O)[nH]1`, for which the activation was 42.4% (active).
As for `COCCOC(=O)C1=C(C)Nc2nc(C)nn2C1c1ccccc1` (stereo not given), the figure is -7.61%; as for `Cc1ccc(OCc2cc(C(=O)N(C)CCn3ccnc3C)no2)cc1C`, -7.77%.
The result for `COc1cc(C(=O)N2CCN(C/C=C/c3ccccc3)CC2)cc(OC)c1C` reads -7.31%; that for `CCOc1ccccc1NC(=O)Cn1nnc(C(=O)NCc2cccs2)c1N`, 28.6% (active).
The result for `C/C(=N\NC(=O)c1ccccc1F)c1ccccn1` reads -8.45%; that for `COc1cc(NS(=O)(=O)c2ccc(NC(=O)c3ccc([N+](=O)[O-])cc3)cc2)ncn1`, -0.999%; that for `Cc1c[n+]([O-])ccc1[N+](=O)[O-]`, 1.75%.
`CC(=O)c1cccc(NC(=O)[C@@H](NC(N)=O)C(C)C)c1`: the activation was 2.28%.
The result for `CCN(CC(=O)NCc1cccs1)c1nnnn1-c1ccccc1` reads 1.6%; that for `N#Cc1c(/N=C/N2CCCC2)oc(-c2ccccc2)c1-c1ccccc1`, -4.67%; that for `Cc1cc(SCC(=O)NCCN2C(=O)CSC2=O)nc2ccccc12`, 5.19%.
With `Cc1c(C#N)c2ncn(CC#N)c(=O)c2n1-c1ccccc1`, the activation is -7.05%.
As for `Cc1cc(C)c2nc3nc(C)cc(C)c3c(N)c2c1`, the figure is 25.9% (active); as for `CCc1nnc(NS(=O)(=O)c2ccc(NC(=S)NC(=O)/C=C/c3cccs3)cc2)s1`, -19.1%.
Turning to `O=C(CCN1CCc2ccccc2C(O)(c2ccccc2)C1)c1ccc2c(c1)OCCO2` (stereo not given), the activation is 1.68%.
As for `O=C(COc1ccc(/C=N/NC(=O)c2ccc(O)cc2)cc1)Nc1ccc([N+](=O)[O-])cc1`, the figure is -4.3%; as for `Cc1nn(CC(=O)N2CCCCC2)c(=O)c2nn(-c3ccccc3)c(C)c12`, -5.62%; as for `O=C(Nc1nc(-c2ccc(-c3ccccc3)cc2)cs1)c1cnccn1`, 21.9% (active).
The result for `Cc1nn(CC(=O)Nc2ccc(F)cc2)c(=O)c2ccccc12` reads 0.886%.
